About 83,000 compounds went through this panel and 20% of them were active in at least one assay; those are over-represented in the sample as a whole.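 Cells were grown in 96-well plates and exposed to the test compound at a single concentration for 48 hours; results are reported as percent growth, with values below 10 considered active.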 Values without a mark were called inactive. Active and inactive are the calls of the source.

This assay has as its system SK-OV-3 ovarian. Put plainly: NCI-60 one-dose screen, 48 h (100 = growth as untreated, 0 = no growth, -100 = all killed). The note with it: 10 µM.
With `COc1cc(/C=C/C(=O)c2ccc(C(F)(F)F)cc2)ccc1Oc1nc(Nc2ccc(F)cc2)nc(N(C)C)n1`, the growth was 103%.
The result for `Cc1ccc(/C=C/C(=O)c2ccc(NC(=O)CSc3nnc(-c4c[nH]c5ccccc45)n3-c3ccccc3)cc2)c(C)c1` reads 106%; that for `COc1ccc(/C=C/C(=O)c2ccc(S(=O)(=O)NCCNc3nc(Nc4ccc(F)cc4)nc(N(C)C)n3)cc2)cc1`, 76%; that for `N#Cc1c(-c2ccc(Cl)cc2)cc(-c2ccccc2)nc1OCc1ccccc1`, 83.1%.
Then `Nc1nnc(-c2c[nH]c3ncccc23)c(-c2c[nH]c3ccc(Br)cc23)n1`, with 55.3%; and `CC(=O)OC[C@@]1(C)C2CC[C@]3(C)C(CC=C4C5CC(C)(C)CC[C@]5(C(=O)Nc5ccccc5)CC[C@]43C)[C@@]2(C)C[C@@H](OC(C)=O)[C@@H]1OC(C)=O` (some centres not stated), with 45.2%.
Then `O=C(CSc1nnc(-c2c[nH]c3ccccc23)n1-c1ccccc1)Nc1ccc(C(=O)/C=C/c2cccc([N+](=O)[O-])c2)cc1`, with 106%; and `C/C(=C\c1ccc(O)cc1O)c1ccc2ccc(O)cc2[o+]1`, with 103%; and `CCCCOc1ccc(Nc2nc3ccccc3nc2Nc2ccc(OCCCC)cc2)cc1`, with 106%.
`Nc1nc(Nc2ccc(Cl)cc2)nn1Cc1cccc(Br)c1`: the growth is 47.2%.
The result for `COc1ccc(/C=N/N=C(\C)c2ccc3c(c2)Nc2ccccc2S3)cc1O` reads 87.3%; that for `O=C(CSc1nnc(-c2c[nH]c3ccccc23)n1-c1ccccc1)c1ccc(Br)cc1`, 48.6%.
With `COC(=O)c1c(C(=O)OC)c2n(c1C)[C@@H]([C@@H](C)[C@H]1CC[C@H]3[C@@H]4CCC5=CC(=O)CC[C@]5(C)[C@H]4CC[C@]13C)SC2`, the growth was 48.7%.
Then `COc1ccc(C(=O)/C=C/c2cc(C(F)(F)F)cc(C(F)(F)F)c2)cc1S(N)(=O)=O`, with 20%; and `CCCn1c(O)c(N=Nc2nc(-c3cc4ccccc4oc3=O)cs2)c2cc(Br)ccc21`, with 110%.
Consider `O/N=C(\CSc1nnc(-c2c[nH]c3ccccc23)n1-c1ccccc1)c1ccc(Br)cc1`, for which the growth is -50.2% (active).
Then `CC(=O)Oc1ccccc1C(=O)Oc1ccc(C(=O)/C=C/c2ccncc2)cc1`, with 96.7%.
On to `CC(=O)C1=C(C)NC(SCC(=O)Nc2ccc(S(=O)(=O)Nc3cc(C)on3)cc2)=NC1c1ccccc1` (configuration not stated), for which the growth is 101%.
For the molecule `COc1cc2c3c(n(CCCn4ccnc4)c(=O)c2cc1OC)-c1nc2c(cc1C3=O)OCO2`, the growth is 18.3%.
For the molecule `O=S(=O)(Nc1ncccn1)c1ccc(-n2c(-c3ccc(Br)cc3)nc(-c3ccccc3)c2-c2ccccc2)cc1`, the growth was 76.4%.
Then `COc1ccc(-c2cc(C(=O)N=Nc3c(O)[nH]c4ccc(Br)cc34)c3ccccc3n2)cc1`, with 114%; and `CCOC(=O)CNC(=O)CN(Cc1ccccc1)C(=O)[C@@]1(C)CCC[C@]2(C)[C@H]3CC4C(C(C)C)=C[C@]3(CC[C@H]21)[C@@H]1C(=O)CCC(=O)[C@H]41`, with 96.6%.
For `CC1(c2ccccc2)NC(=O)N(CC(=O)Nc2ccc(C(=O)/C=C/C=C/c3ccccc3)cc2)C1=O` (configuration not stated), the growth is 120%.
Turning to `O=c1c2ccccc2nc(COc2ccccc2)n1/N=C/c1ccc(F)cc1`, the growth is 114%.
Turning to `COc1ccc(-c2cc(-c3cc(C(=O)c4ccccc4)n4ccc(C)cc34)nc(N)c2C#N)cc1`, the growth was 94.4%.
With `COc1cc(C2CC(c3ccc(C)cc3)=Nc3c(N)nc(N)nc3N2)ccc1Oc1nc(Nc2ccc(F)cc2)nc(N(C)C)n1` (configuration not stated), the growth is 100%.
The result for `O=C(Nc1cccc(C(F)(F)F)c1)c1cncc(C#Cc2cnc3ccc(N4CCOCC4)nn23)c1` reads 3.44% (active); that for `CC(=O)Nc1ccc(-c2cn(-c3cccc(C(=O)Nc4ccc(F)c(C(F)(F)F)c4)c3)nn2)cn1`, 90.8%; that for `CN(C(=O)c1ccc(C(F)(F)F)cc1C(F)(F)F)c1sc2c(c1C#N)CCC(=O)C2`, 85.9%.
Then `C#CCNC(=O)CCC(=O)OC[C@]12CC[C@@H](C(=C)C)[C@@H]1C1CC[C@@H]3[C@@]4(C)CCCNC(C)(C)[C@@H]4CC[C@@]3(C)[C@]1(C)CC2` (some centres not stated), with 26.9%; and `COc1ccc2[nH]cc(/C=N/Nc3ccc(Br)cn3)c2c1`, with 65.7%.
Take `[2H]C([2H])([2H])Oc1ccc2ncc(C#Cc3cncc(C(=O)Nc4ccc(CN5CCN(C)CC5)c(C(F)(F)F)c4)c3)n2n1`: the growth is -58.4% (active).
For the molecule `COc1ccc(CN2[C@H](C(=O)NCc3ccc(C(=O)NO)cc3)Cc3c([nH]c4ccccc34)[C@H]2C2CC2)cc1`, the growth is 62%.
The result for `O=c1cc(-c2ccccc2)oc2cc(OCCCCNCc3ccccc3)cc(O)c12` reads 61.1%.
The result for `O=c1[nH]c2ccccc2cc1CSc1ccc(Nc2nccc(-c3ccc(C(F)(F)F)cc3)n2)cc1` reads 79.5%.
Then `CN(C)c1ccc(/C=C/c2nc3ccccc3c(=O)n2CC(=O)Nc2ccccc2)cc1`, with 92%; and `Cc1ccc(-c2nc(Nc3ccc(C)c(S(N)(=O)=O)c3)c3ccccc3n2)cc1`, with 125%.
